The test system of assay [1] is RAW-Dual. The experiment in a line: NF-kB SEAP reporter activity, fold change vs agonist alone; cytotoxicity flag (confluency mask): not cytotoxic; higher = enhanced NF-kB activity. The essentials: (§1)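 Reporter activity is given as fold change relative to agonist-alone wells. To measure it, 50 nL of library stock was pin-tooled onto RAW-Dual macrophages (50,000 cells/well, DMEM, 384-well plates), a PRR agonist followed 1 h later, and cells stayed at 37 °C, 5% CO2. Twenty hours on, supernatant was assayed for IRF (QuantiLuc luminescence) and NF-κB (QuantiBlue, 620 nm absorbance), and wells under 70% of agonist-control IncuCyte confluency in both mask sets were marked cytotoxic.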

Assay [2] deals with RAW-Dual. Nature of the assay: NF-kB SEAP reporter activity, fold change vs agonist alone; higher = enhanced NF-kB activity. The conditions noted are these: library stock concentration (final ~1000-fold dilution): 10 mM. The essentials:
as §1

Assay [3] relates to RAW-Dual. The experiment in a line: NF-kB SEAP reporter activity, fold change vs agonist alone; cytotoxicity flag (confluency mask): cytotoxic (confluency <70% of control); higher = enhanced NF-kB activity. The method, boiled down:
as §1

Setting [4] is: agonist: ODN 1826 (TLR9) 0.5 ug/mL.
[5] abbreviates: agonist: Pam2CSK4 (TLR2/6) 0.1 ug/mL.
[6] abbreviates: agonist: Pam3CSK4 (TLR2/1) 0.1 ug/mL.
[7] abbreviates: cytotoxicity flag (confluency mask): not cytotoxic, agonist: Imiquimod (TLR7) […].
Where [8] appears, read: cytotoxicity flag (confluency mask): not cytotoxic, agonist: MPLA (TLR4) […].

Each structure is given as a SMILES string. ± gives the standard deviation of the averaged measurements. Whole data set: some 2,900 compounds, median “NF-kB SEAP reporter activity, fold change vs agonist alone” near 0.99, cut for the highest 2% near 2.6. What follows is part of a selection rich in the highest values, with near analogues and random picks from the rest.

Consider `O=C(O)CCN1C(=O)/C(=C2/C(=O)Nc3ccc(Cl)cc32)SC1=S` (library stock concentration (final ~1000-fold dilution): 10 mM), for which the “NF-kB SEAP reporter activity” value in assay [1] (agonist: LPS (TLR4) 0.1 ug/mL) worked out at 1.86; in assay [1] (setting [4]), 0.841; in assay [1] (setting [5]), 1.4; in assay [1] (setting [6]) it was 1.57.

`O=C(O)CCN1C(=O)/C(=C2/C(=O)Nc3ccc(Cl)cc32)SC1=S`: the “NF-kB SEAP reporter activity” value came out at 0.954 in assay [2] (setting [7]) and 1.18 in assay [2] (setting [8]).

Turning to `COc1cc2c(OC3OC(CO)C4OC(C)(C)OC4C3O)c3c(c(-c4ccc5c(c4)OCO5)c2cc1OC)C(=O)OC3` (configuration not stated) (library stock concentration (final ~1000-fold dilution): 10 mM), the “NF-kB SEAP reporter activity” value is 2.9 in assay [1] (agonist: LPS (TLR4) 0.1 ug/mL), 0.644 in assay [1] (setting [4]), 1.95 in assay [1] (setting [5]) and 3.92 in assay [1] (setting [6]).

For the molecule `COc1cc(/C=C/CO)cc(OC)c1OC1OC(CO)C(O)C(O)C1O` (configuration not stated) (library stock concentration (final ~1000-fold dilution): 10 mM), the “NF-kB SEAP reporter activity” value in assay [1] (agonist: LPS (TLR4) 0.1 ug/mL) was 1.08; in assay [1] (setting [4]) it was 1.01; in assay [1] (setting [5]), 1.11; in assay [1] (setting [6]), 1.15.

Consider `COc1cc(-c2oc3cc(O)cc(O)c3c(=O)c2OC2OC(CO)C(O)C(O)C2OC2OC(C)C(O)C(O)C2O)ccc1O` (configuration not stated) (library stock concentration (final ~1000-fold dilution): 10 mM), for which the “NF-kB SEAP reporter activity” value is 1.2 in assay [1] (agonist: LPS (TLR4) 0.1 ug/mL), 0.987 in assay [1] (setting [4]), 1.01 in assay [1] (setting [5]) and 0.949 in assay [1] (setting [6]).

In the case of `COc1cc(/C=C/CO)cc(OC)c1OC1OC(CO)C(O)C(O)C1O` (configuration not stated), the “NF-kB SEAP reporter activity” value was 1.03 in assay [2] (setting [7]) and 1.08 in assay [2] (setting [8]).

Turning to `COc1cc(-c2oc3cc(O)cc(O)c3c(=O)c2OC2OC(CO)C(O)C(O)C2OC2OC(C)C(O)C(O)C2O)ccc1O` (configuration not stated), the results for the “NF-kB SEAP reporter activity” value in assay [2] (setting [7]) and in assay [2] (setting [8]) were 0.928 and 1.05, respectively.

On to `COc1cc2c(OC3OC(CO)C4OC(C)(C)OC4C3O)c3c(c(-c4ccc5c(c4)OCO5)c2cc1OC)C(=O)OC3` (configuration not stated), for which the “NF-kB SEAP reporter activity” value in assay [2] (setting [7]) stood at 0.364; in assay [2] (setting [8]) it was 2.28.

Regarding `CC(NC(CCc1ccccc1)C(=O)O)C(=O)N1CCCC1C(=O)O.O.O` (configuration not stated) (library stock concentration (final ~1000-fold dilution): 10 mM), the “NF-kB SEAP reporter activity” value amounted to 0.977 in assay [1] (agonist: LPS (TLR4) 0.1 ug/mL), 1.07 in assay [1] (setting [4]), 1.14 in assay [1] (setting [5]) and 1.09 in assay [1] (setting [6]).

For the molecule `CC(NC(CCc1ccccc1)C(=O)O)C(=O)N1CCCC1C(=O)O.O.O` (configuration not stated), the “NF-kB SEAP reporter activity” value in assay [2] (setting [7]) was found to be 0.942; in assay [2] (setting [8]), 1.12.

Take `COc1cc(C(N)=O)nc(-c2cccc(C#C[C@]3(O)CCN(C)C3=O)c2)c1`: the “NF-kB SEAP reporter activity” value in assay [2] (setting [7]) came to 0.839; in assay [2] (setting [8]) it was 0.915.

For `COc1cc(C(N)=O)nc(-c2cccc(C#C[C@]3(O)CCN(C)C3=O)c2)c1` (library stock concentration (final ~1000-fold dilution): 10 mM), the “NF-kB SEAP reporter activity” value amounted to 1.39 in assay [1] (agonist: LPS (TLR4) 0.1 ug/mL), 0.529 in assay [1] (setting [4]), 0.699 in assay [1] (setting [5]) and 0.966 in assay [1] (setting [6]).

Consider `Cc1noc(C)c1-c1ccc(-c2cc(C(N)=O)c(NC(N)=O)s2)c(OC2CCNC2)c1` (configuration not stated), for which the “NF-kB SEAP reporter activity” value in assay [2] (setting [7]) came out at 0.654 ± 0.054; in assay [2] (setting [8]), 0.683 ± 0.15.

Take `Cc1noc(C)c1-c1ccc(-c2cc(C(N)=O)c(NC(N)=O)s2)c(OC2CCNC2)c1` (configuration not stated) (library stock concentration (final ~1000-fold dilution): 10 mM): the “NF-kB SEAP reporter activity” value amounted to 0.567 ± 0.07 in assay [1] (agonist: LPS (TLR4) 0.1 ug/mL), 0.449 ± 0.019 in assay [1] (setting [4]), 0.275 ± 0.0078 in assay [1] (setting [5]) and 0.392 ± 0.058 in assay [1] (setting [6]).

Take `CCN(C(=O)c1c(O)n(C)c2cccc(Cl)c2c1=O)c1ccccc1` (library stock concentration (final ~1000-fold dilution): 10 mM): the “NF-kB SEAP reporter activity” value turned out to be 1.08 in assay [1] (agonist: LPS (TLR4) 0.1 ug/mL), 1.06 in assay [1] (setting [4]), 1.01 in assay [1] (setting [5]) and 1 in assay [1] (setting [6]).

In the case of `CCN(C(=O)c1c(O)n(C)c2cccc(Cl)c2c1=O)c1ccccc1`, the “NF-kB SEAP reporter activity” value in assay [2] (setting [7]) is 0.913; in assay [2] (setting [8]), 0.993.

On to `C=C(Cc1ccccc1Cl)C(=O)OCC`, for which the “NF-kB SEAP reporter activity” value in assay [2] (cytotoxicity flag (confluency mask): cytotoxic (confluency <70% of control), agonist: Imiquimod (TLR7) […]) was 0.73; in assay [2] (cytotoxicity flag (confluency mask): cytotoxic (confluency <70% of control), agonist: MPLA (TLR4) […]) it was 0.891.

Regarding `C=C(Cc1ccccc1Cl)C(=O)OCC` (library stock concentration (final ~1000-fold dilution): 10 mM), the “NF-kB SEAP reporter activity” value in assay [3] (agonist: LPS (TLR4) 0.1 ug/mL) amounted to 0.636; in assay [3] (setting [4]), 0.588; in assay [3] (setting [5]), 0.682; in assay [3] (setting [6]), 0.806.

For the molecule `Cn1cc(-c2cc(Oc3cc(F)c(NC(=O)C4(C(=O)Nc5ccccc5)CC4)cc3F)ccn2)cn1` (library stock concentration (final ~1000-fold dilution): 10 mM), the “NF-kB SEAP reporter activity” value in assay [1] (agonist: LPS (TLR4) 0.1 ug/mL) turned out to be 3.09; in assay [1] (setting [4]), 0.863; in assay [1] (setting [5]), 0.629; in assay [1] (setting [6]) it was 0.98.

As to `COc1cc2nccc(Oc3ccc(NC(=O)C4(C(=O)Nc5ccc(F)cc5)CC4)cc3)c2cc1OC.O=C(O)CC(O)C(=O)O` (library stock concentration (final ~1000-fold dilution): 10 mM), the “NF-kB SEAP reporter activity” value turned out to be 0.861 in assay [1] (agonist: LPS (TLR4) 0.1 ug/mL), 0.525 in assay [1] (setting [4]), 0.284 in assay [1] (setting [5]) and 0.277 in assay [1] (setting [6]).

In the case of `COc1cc2nccc(Oc3ccc(NC(=O)C4(C(=O)Nc5ccc(F)cc5)CC4)cc3)c2cc1OC.O=C(O)CC(O)C(=O)O`, the “NF-kB SEAP reporter activity” value in assay [2] (setting [7]) was 0.796; in assay [2] (setting [8]) it was 0.939.

For the molecule `COCCNCc1ccc(-c2cc3nccc(Oc4ccc(NC(=O)C5(C(=O)Nc6ccc(F)cc6)CC5)cc4F)c3s2)nc1` (library stock concentration (final ~1000-fold dilution): 10 mM), the “NF-kB SEAP reporter activity” value in assay [1] (agonist: LPS (TLR4) 0.1 ug/mL) was 0.36; in assay [1] (setting [4]), 0.205; in assay [1] (setting [5]), 0.0909; in assay [1] (setting [6]), 0.149.

Take `Cn1cc(-c2cc(Oc3cc(F)c(NC(=O)C4(C(=O)Nc5ccccc5)CC4)cc3F)ccn2)cn1`: the “NF-kB SEAP reporter activity” value was 0.974 in assay [2] (setting [7]) and 1.71 in assay [2] (setting [8]).

Turning to `COCCNCc1ccc(-c2cc3nccc(Oc4ccc(NC(=O)C5(C(=O)Nc6ccc(F)cc6)CC5)cc4F)c3s2)nc1`, the figures for the “NF-kB SEAP reporter activity” value in assay [2] (setting [7]) and in assay [2] (setting [8]) were 0.327 and 0.388, respectively.
